Cy5 interf NS3h: Cy5 fluorescence quenchers or enhancers, artefact control for HCV NS3 helicase inhibitor project, biochemical, ChemBridge library, Cy5 readout; fluorescence interference ratio at 100 µM; 16,000 tested, 6% active; Cy5-dT15 DNA with NS3h, fluorescence interference; actives lie on both sides; signal over control mean, under 1 quenches;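 active = compound fluorescence over control fluorescence at most 0.8, a quencher, or at least a set upper limit, an enhancer; inactive = ratio between 0.8 and the set upper limit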
HCV NS3h FP: HCV NS3 helicase inhibitors, primary screen, biochemical, fluorescence polarization, ChemBridge library. NS3h Cy5-dT15 DNA binding. inhibition, % at 100 µM. 16,000 tested, 1.6% active. AID 687043, 2013;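 active = inhibition above the average over every tested compound plus 3 SD, cut at about 40% in these data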
NS3h confirm: HCV NS3 helicase inhibitors, retest, confirmation, biochemical, fluorescence polarization, ChemBridge library; shares compounds with HCV NS3h FP; AID 720485, 2013; NS3h binding to Cy5-dT15 DNA; inhibition, % at 100 µM; 240 tested, 20% active;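 active = percent inhibition of 50% or more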
SSB FP counter: E. coli SSB-DNA binding inhibitors, counter-screen for HCV NS3 helicase inhibitor project, biochemical, fluorescence polarization, selected ChemBridge compounds | inhibition, % at 100 µM | 240 tested, 40% active | shares compounds with HCV NS3h FP | E. coli SSB binding Cy5-dT15;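 active = inhibition of at least 50%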;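 note: displacers lower Cy5 polarization so higher inhibition means more SSB displaced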
Target sequence (P0AGE0 whole entry, looked up): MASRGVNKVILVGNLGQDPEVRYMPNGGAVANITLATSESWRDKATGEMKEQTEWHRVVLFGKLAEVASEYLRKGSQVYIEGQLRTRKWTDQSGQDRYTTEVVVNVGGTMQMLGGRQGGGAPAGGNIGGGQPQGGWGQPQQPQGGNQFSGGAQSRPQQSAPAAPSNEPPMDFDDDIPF
Cy5 SSB interf: Cy5 fluorescence interference with SSB-bound oligo, artefact control for HCV NS3 helicase inhibitor project, biochemical, E. coli SSB, selected ChemBridge compounds | shares compounds with HCV NS3h FP | Cy5-dT15/E. coli SSB fluorescence interference; actives lie on both sides | fluorescence interference ratio at 100 µM | 240 tested, 8% active | AID 720487, 2013;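 active = fluorescence interference ratio at or above 1.2, signal boosting, or at or below 0.8, signal quenching; inactive = ratio between 0.8 and 1.2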
Cy5 fluor confirm: Cy5-DNA-NS3h complex fluorescence interference, confirmation, artefact control for HCV NS3 helicase inhibitor project, biochemical, ChemBridge library. shares compounds with HCV NS3h FP. fluorescence interference ratio at 100 µM, hits read low. Cy5-dT15 DNA/NS3h fluorescence interference counterscreen. 240 tested, 44% active. AID 720489, 2013;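 active = fluorescence interference ratio at or below 0.8 quencher or at or above a set limitenhancer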
A number is an active result; i = inactive; nt = not tested or not shown. Most compounds without a hit are left out; they make up all but 7.6% or so of the library.

SMILES	Cy5 interf NS3h	HCV NS3h FP	NS3h confirm	SSB FP counter	Cy5 SSB interf	Cy5 fluor confirm
O=C(Nc1ccc(-c2cnc(-c3ccc(NC(=O)c4ccccc4)cc3)nc2)cc1)c1ccccc1	i	i	nt	nt	nt	nt
Cc1ccc(-n2nc3ccc(NC(=O)COc4ccccc4[N+](=O)[O-])cc3n2)cc1Cl	i	i	nt	nt	nt	nt
Cc1ccccc1S(=O)(=O)NNC(=O)c1ccccc1O	i	i	nt	nt	nt	nt
CSc1ccccc1N1C(=O)C=CC1=O	i	i	i	i	i	0.753
O=C1NC(=S)S/C1=C/c1ccc(-c2cccc(C(=O)O)c2)o1	i	67	62	99	i	0.79
O=C1NC(=S)N(c2ccccc2)C(=O)/C1=C/c1ccc(-c2ccc(Cl)c(C(=O)O)c2)o1	i	92.8	i	90.3	i	0.784
CCOC(=O)C1=C(O)/C(=C/c2ccccc2)SC1=Nc1cccc2ccccc12	i	i	nt	nt	nt	nt
O=C1NC(=S)S/C1=C\c1ccc(-c2ccccc2C(=O)O)o1	i	62	53	110	0.79	i
O=C1Nc2ccc(Br)cc2/C1=C/C(=O)c1ccc(Cl)cc1	i	i	nt	nt	nt	nt
COc1ccc(O)c(-c2cc(-c3ccccc3C)[nH]n2)c1	i	i	nt	nt	nt	nt
O=C1NN(c2ccc(F)c(Cl)c2)C(=O)/C1=C\c1ccc(-c2cccc(C(=O)O)c2)o1	0.8	43	i	i	i	i
COc1cccc(/C=C2\C(=O)NC(=O)N(c3cc(C)cc(C)c3)C2=O)c1OC	i	i	nt	nt	nt	nt
O=C(CSc1cc(Cl)ccc1Cl)Nc1cccc(Br)c1	i	i	nt	nt	nt	nt
Cc1cc(C)nc(N=C(N)Nc2ccc(C(=O)O)cc2)n1	i	i	nt	nt	nt	nt
Cc1ccc(/C=C/C(=O)Nc2cccc(Br)c2)o1	i	i	nt	nt	nt	nt
Cc1ccc(N2C(=O)/C(=C\c3ccc(-c4ccc(Cl)c(C(=O)O)c4)o3)C(=O)NC2=S)cc1	i	83.0	i	93.9	i	0.729
Cc1cc(C=C2C(=O)N(C)C(=O)N(C)C2=O)c(C)n1C	i	i	nt	nt	nt	nt
CCOC(=O)c1ccc(NC(=O)CN(c2ccc(OC)cc2OC)S(C)(=O)=O)cc1	i	i	nt	nt	nt	nt
Cc1ccc(C)c(OCC(=O)N/N=C\c2ccc(OC(=O)c3ccc4c(c3)OCO4)cc2)c1	i	i	nt	nt	nt	nt
COc1cccc(-c2nc(N)c3c(=O)oc4ccccc4c3n2)c1	i	i	nt	nt	nt	nt
O=C(O)CN1C(=O)/C(=C/c2ccc(OC(=O)c3ccccc3I)cc2)SC1=S	i	62	i	i	i	0.76
O=C1NN(c2ccc(Cl)cc2)C(=O)/C1=C\c1ccc(-c2cccc(C(=O)O)c2)o1	i	55	i	61	i	0.73
Cc1ccccc1OCC(=O)Nc1ccc(Cl)cc1C(F)(F)F	i	i	nt	nt	nt	nt
O=C(Nc1ccc(I)cc1)C1CC(=O)N(c2ccc(F)cc2)C1 (stereo unspecified)	i	i	nt	nt	nt	nt
Cc1c(C(=O)O)cccc1-n1c(C)ccc1C	1.4	97	67	106	i	i
SMILES	Cy5 interf NS3h	HCV NS3h FP	NS3h confirm	SSB FP counter	Cy5 SSB interf	Cy5 fluor confirm
O=C1/C(=C/c2cccc(O)c2)SC(=S)N1c1ccc(Cl)cc1	i	i	nt	nt	nt	nt
COc1ccc(-c2noc(-c3ccc(Cl)cc3Cl)n2)cc1	i	i	nt	nt	nt	nt
O=C1C(=O)N(c2nc3ccccc3s2)C(c2ccccc2Cl)C1=C(O)c1ccccc1 (stereo unspecified)	i	i	i	i	i	0.76
O=C1NC(=S)N(c2ccccc2)C(=O)/C1=C/c1ccc(Br)cc1	i	i	nt	nt	nt	nt
O=C1NC(=O)N(c2cccc(F)c2)C(=O)/C1=C/c1ccc(O)c(Cl)c1	i	i	nt	nt	nt	nt
Cc1ccc(C(=O)O)cc1-n1c(C)ccc1C	1.37	81.6	89.1	89.1	i	i
CC(C)CNC(=O)CN(c1ccc(Cl)cc1)S(C)(=O)=O	i	i	nt	nt	nt	nt
CCc1ccc(NC(=O)C(=O)NCCN2CCN(C(=O)c3ccccc3Cl)CC2)cc1	i	i	nt	nt	nt	nt

Screening results (PubChem)
